# Experiments:
# Test in all cases: SPOT peptide array binding signal intensity (averaged, normalized) (arbitrary units (background-subtracted, floor 0; scale differs between SH3 domains)); higher = stronger binding of the SH3 domain to the peptide
# AgAbp1 = molecular target: AgAbp1
# In short: (§1)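 Detection of bound protein relied on anti-GST antibody, an HRP anti-mouse secondary and luminol, with imaging and quantification in Genespotter. The bound protein was GST-fused SH3 domains from four yeast species, incubated at 10 μg/ml overnight at 4°C in TBS-based blocking buffer on cellulose membranes carrying synthetic 15-mer peptides with cysteines replaced by serines. Binding signal is normalized, background-subtracted spot intensity averaged over replicates, in arbitrary units that differ between domains.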
# AgBbc1 = molecular target: AgBbc1
# In short: as §1
# AgBem1-D1 = molecular target: AgBem1-D1
# In short: as §1
# AgBzz1-D1 = molecular target: AgBzz1-D1
# In short: as §1
# AgBzz1-D2 = molecular target: AgBzz1-D2
# In short: as §1
# AgCyk3 = molecular target: AgCyk3
# In short: as §1
# AgFus1 = molecular target: AgFus1
# In short: as §1
# AgHof1 = molecular target: AgHof1
# In short: as §1
# AgHse1 = molecular target: AgHse1
# In short: as §1
# AgLsb1 = molecular target: AgLsb1
# In short: as §1
# AgLsb4 = molecular target: AgLsb4
# In short: as §1
# AgMyo5 = molecular target: AgMyo5
# In short: as §1
# AgNbp2 = molecular target: AgNbp2
# In short: as §1
# AgRvs167 = molecular target: AgRvs167
# In short: as §1
# AgSho1 = molecular target: AgSho1
# In short: as §1
# AgSla1-D1-D2 = molecular target: AgSla1-D1-D2
# In short: as §1
# AgSla1-D3 = molecular target: AgSla1-D3
# In short: as §1
# CaAbp1-D1 = molecular target: CaAbp1-D1
# In short: as §1
# CaAbp1-D2 = molecular target: CaAbp1-D2
# In short: as §1
# CaBbc1 = molecular target: CaBbc1
# In short: as §1
# CaBem1-D1 = molecular target: CaBem1-D1
# In short: as §1
# CaBzz1-D1 = molecular target: CaBzz1-D1
# In short: as §1
# CaBzz1-D2 = molecular target: CaBzz1-D2
# In short: as §1
# CaCyk3 = molecular target: CaCyk3
# In short: as §1
# CaFus1 = molecular target: CaFus1
# In short: as §1
# CaHof1 = molecular target: CaHof1
# In short: as §1
# CaHse1 = molecular target: CaHse1
# In short: as §1
# CaLsb1 = molecular target: CaLsb1
# In short: as §1
# CaLsb4 = molecular target: CaLsb4
# In short: as §1
# CaMyo5 = molecular target: CaMyo5
# In short: as §1
# CaNbp2 = molecular target: CaNbp2
# In short: as §1
# CaRvs167 = molecular target: CaRvs167
# In short: as §1
# CaRvs167-3 = molecular target: CaRvs167-3
# In short: as §1
# CaSho1 = molecular target: CaSho1
# In short: as §1
# CaSla1-D1-D2 = molecular target: CaSla1-D1-D2
# In short: as §1
# CaSla1-D3 = molecular target: CaSla1-D3
# In short: as §1
# ScAbp1 = molecular target: ScAbp1
# In short: as §1
# ScBbc1 = molecular target: ScBbc1
# In short: as §1
# ScBem1-D1 = molecular target: ScBem1-D1
# In short: as §1
# ScBzz1-D1 = molecular target: ScBzz1-D1
# In short: as §1
# ScBzz1-D2 = molecular target: ScBzz1-D2
# In short: as §1
# ScCyk3 = molecular target: ScCyk3
# In short: as §1
# ScFus1 = molecular target: ScFus1
# In short: as §1
# ScHof1 = molecular target: ScHof1
# In short: as §1
# ScHse1 = molecular target: ScHse1
# In short: as §1
# ScLsb1 = molecular target: ScLsb1
# In short: as §1
# ScLsb2 = molecular target: ScLsb2
# In short: as §1
# ScLsb3 = molecular target: ScLsb3
# In short: as §1
# ScLsb4 = molecular target: ScLsb4
# In short: as §1
# ScMyo3 = molecular target: ScMyo3
# In short: as §1
# ScMyo5 = molecular target: ScMyo5
# In short: as §1
# ScNbp2 = molecular target: ScNbp2
# In short: as §1
# ScPex13 = molecular target: ScPex13
# In short: as §1
# ScRvs167 = molecular target: ScRvs167
# In short: as §1
# ScSho1 = molecular target: ScSho1
# In short: as §1
# ScSla1-D1-D2 = molecular target: ScSla1-D1-D2
# In short: as §1
# ScSla1-D3 = molecular target: ScSla1-D3
# In short: as §1
# SpAbp1-D1 = molecular target: SpAbp1-D1
# In short: as §1
# SpBbc1 = molecular target: SpBbc1
# In short: as §1
# SpBzz1-D1 = molecular target: SpBzz1-D1
# In short: as §1
# SpBzz1-D2 = molecular target: SpBzz1-D2
# In short: as §1
# SpCyk3 = molecular target: SpCyk3
# In short: as §1
# SpHof1 = molecular target: SpHof1
# In short: as §1
# SpHof1-2 = molecular target: SpHof1-2
# In short: as §1
# SpHof1-3 = molecular target: SpHof1-3
# In short: as §1
# SpHse1 = molecular target: SpHse1
# In short: as §1
# SpLsb1 = molecular target: SpLsb1
# In short: as §1
# SpLsb4 = molecular target: SpLsb4
# In short: as §1
# SpMyo1 = molecular target: SpMyo1
# In short: as §1
# SpNbp2 = molecular target: SpNbp2
# In short: as §1
# SpPex13 = molecular target: SpPex13
# In short: as §1
# SpRvs167 = molecular target: SpRvs167
# In short: as §1
# SpSla1-D1-D2 = molecular target: SpSla1-D1-D2
# In short: as §1
# SpSla1-D3 = molecular target: SpSla1-D3
# In short: as §1
binder,measurement,setting,value
VQPTAAPATPPRHIS,SPOT peptide array binding signal intensity,AgAbp1,≤ 0
same,SPOT peptide array binding signal intensity,AgBbc1,≤ 0
same,SPOT peptide array binding signal intensity,AgBem1-D1,≤ 0
same,SPOT peptide array binding signal intensity,AgBzz1-D1,≤ 0
same,SPOT peptide array binding signal intensity,AgBzz1-D2,≤ 0
same,SPOT peptide array binding signal intensity,AgCyk3,≤ 0
same,SPOT peptide array binding signal intensity,AgFus1,≤ 0
same,SPOT peptide array binding signal intensity,AgHof1,≤ 0
same,SPOT peptide array binding signal intensity,AgHse1,5.5
same,SPOT peptide array binding signal intensity,AgLsb1,8
same,SPOT peptide array binding signal intensity,AgLsb4,964
same,SPOT peptide array binding signal intensity,AgMyo5,≤ 0
same,SPOT peptide array binding signal intensity,AgNbp2,≤ 0
same,SPOT peptide array binding signal intensity,AgRvs167,43.6
same,SPOT peptide array binding signal intensity,AgSho1,≤ 0
same,SPOT peptide array binding signal intensity,AgSla1-D1-D2,≤ 0
same,SPOT peptide array binding signal intensity,AgSla1-D3,≤ 0
same,SPOT peptide array binding signal intensity,CaAbp1-D1,≤ 0
same,SPOT peptide array binding signal intensity,CaAbp1-D2,≤ 0
same,SPOT peptide array binding signal intensity,CaBbc1,78.6
same,SPOT peptide array binding signal intensity,CaBem1-D1,5
same,SPOT peptide array binding signal intensity,CaBzz1-D1,≤ 0
same,SPOT peptide array binding signal intensity,CaBzz1-D2,≤ 0
same,SPOT peptide array binding signal intensity,CaCyk3,≤ 0
same,SPOT peptide array binding signal intensity,CaFus1,≤ 0
same,SPOT peptide array binding signal intensity,CaHof1,≤ 0
same,SPOT peptide array binding signal intensity,CaHse1,5.25
same,SPOT peptide array binding signal intensity,CaLsb1,≤ 0
same,SPOT peptide array binding signal intensity,CaLsb4,2000
same,SPOT peptide array binding signal intensity,CaMyo5,≤ 0
same,SPOT peptide array binding signal intensity,CaNbp2,≤ 0
same,SPOT peptide array binding signal intensity,CaRvs167,462
same,SPOT peptide array binding signal intensity,CaRvs167-3,≤ 0
same,SPOT peptide array binding signal intensity,CaSho1,≤ 0
same,SPOT peptide array binding signal intensity,CaSla1-D1-D2,≤ 0
same,SPOT peptide array binding signal intensity,CaSla1-D3,≤ 0
same,SPOT peptide array binding signal intensity,ScAbp1,≤ 0
same,SPOT peptide array binding signal intensity,ScBbc1,1.75
same,SPOT peptide array binding signal intensity,ScBem1-D1,≤ 0
same,SPOT peptide array binding signal intensity,ScBzz1-D1,≤ 0
same,SPOT peptide array binding signal intensity,ScBzz1-D2,≤ 0
same,SPOT peptide array binding signal intensity,ScCyk3,≤ 0
same,SPOT peptide array binding signal intensity,ScFus1,≤ 0
same,SPOT peptide array binding signal intensity,ScHof1,0.5
same,SPOT peptide array binding signal intensity,ScHse1,≤ 0
same,SPOT peptide array binding signal intensity,ScLsb1,14.5
same,SPOT peptide array binding signal intensity,ScLsb2,≤ 0
same,SPOT peptide array binding signal intensity,ScLsb3,6740
same,SPOT peptide array binding signal intensity,ScLsb4,1970
same,SPOT peptide array binding signal intensity,ScMyo3,≤ 0
same,SPOT peptide array binding signal intensity,ScMyo5,≤ 0
same,SPOT peptide array binding signal intensity,ScNbp2,≤ 0
same,SPOT peptide array binding signal intensity,ScPex13,4
same,SPOT peptide array binding signal intensity,ScRvs167,1040
same,SPOT peptide array binding signal intensity,ScSho1,4.75
same,SPOT peptide array binding signal intensity,ScSla1-D1-D2,≤ 0
same,SPOT peptide array binding signal intensity,ScSla1-D3,≤ 0
same,SPOT peptide array binding signal intensity,SpAbp1-D1,≤ 0
same,SPOT peptide array binding signal intensity,SpBbc1,≤ 0
same,SPOT peptide array binding signal intensity,SpBzz1-D1,≤ 0
same,SPOT peptide array binding signal intensity,SpBzz1-D2,≤ 0
same,SPOT peptide array binding signal intensity,SpCyk3,≤ 0
same,SPOT peptide array binding signal intensity,SpHof1,0.5
same,SPOT peptide array binding signal intensity,SpHof1-2,0.25
same,SPOT peptide array binding signal intensity,SpHof1-3,15
same,SPOT peptide array binding signal intensity,SpHse1,≤ 0
same,SPOT peptide array binding signal intensity,SpLsb1,2
same,SPOT peptide array binding signal intensity,SpLsb4,4010
same,SPOT peptide array binding signal intensity,SpMyo1,≤ 0
same,SPOT peptide array binding signal intensity,SpNbp2,≤ 0
same,SPOT peptide array binding signal intensity,SpPex13,≤ 0
same,SPOT peptide array binding signal intensity,SpRvs167,1620
same,SPOT peptide array binding signal intensity,SpSla1-D1-D2,0.5
same,SPOT peptide array binding signal intensity,SpSla1-D3,≤ 0
DDEDVPPQLPTRTKS,SPOT peptide array binding signal intensity,SpBzz1-D2,≤ 0
same,SPOT peptide array binding signal intensity,SpCyk3,≤ 0
same,SPOT peptide array binding signal intensity,SpHof1,16.8
same,SPOT peptide array binding signal intensity,SpHof1-2,7
same,SPOT peptide array binding signal intensity,SpHof1-3,6
same,SPOT peptide array binding signal intensity,SpHse1,7
same,SPOT peptide array binding signal intensity,SpLsb1,27.5
same,SPOT peptide array binding signal intensity,SpLsb4,7620
same,SPOT peptide array binding signal intensity,SpMyo1,≤ 0
same,SPOT peptide array binding signal intensity,SpNbp2,8
same,SPOT peptide array binding signal intensity,SpPex13,≤ 0
same,SPOT peptide array binding signal intensity,SpRvs167,1800
same,SPOT peptide array binding signal intensity,SpSla1-D1-D2,≤ 0
same,SPOT peptide array binding signal intensity,SpSla1-D3,3
LKPPIGRPPKFPKSP,SPOT peptide array binding signal intensity,AgAbp1,926
same,SPOT peptide array binding signal intensity,AgBbc1,160
same,SPOT peptide array binding signal intensity,AgBem1-D1,27
same,SPOT peptide array binding signal intensity,AgBzz1-D1,57
same,SPOT peptide array binding signal intensity,AgBzz1-D2,4
same,SPOT peptide array binding signal intensity,AgCyk3,≤ 0
same,SPOT peptide array binding signal intensity,AgFus1,≤ 0
same,SPOT peptide array binding signal intensity,AgHof1,300
same,SPOT peptide array binding signal intensity,AgHse1,≤ 0
same,SPOT peptide array binding signal intensity,AgLsb1,≤ 0
same,SPOT peptide array binding signal intensity,AgLsb4,≤ 0
same,SPOT peptide array binding signal intensity,AgMyo5,1220
same,SPOT peptide array binding signal intensity,AgNbp2,≤ 0
same,SPOT peptide array binding signal intensity,AgRvs167,0.583
same,SPOT peptide array binding signal intensity,AgSho1,≤ 0
same,SPOT peptide array binding signal intensity,AgSla1-D1-D2,21.5
same,SPOT peptide array binding signal intensity,AgSla1-D3,≤ 0
same,SPOT peptide array binding signal intensity,CaAbp1-D1,1440
same,SPOT peptide array binding signal intensity,CaAbp1-D2,2140
same,SPOT peptide array binding signal intensity,CaBbc1,1150
same,SPOT peptide array binding signal intensity,CaBem1-D1,98
same,SPOT peptide array binding signal intensity,CaBzz1-D1,239
same,SPOT peptide array binding signal intensity,CaBzz1-D2,165
same,SPOT peptide array binding signal intensity,CaCyk3,16.5
same,SPOT peptide array binding signal intensity,CaFus1,49
same,SPOT peptide array binding signal intensity,CaHof1,≤ 0
same,SPOT peptide array binding signal intensity,CaHse1,1.5
same,SPOT peptide array binding signal intensity,CaLsb1,≤ 0
same,SPOT peptide array binding signal intensity,CaLsb4,2
same,SPOT peptide array binding signal intensity,CaMyo5,45.5

# From the supplement of paper PMC4466140
